miR-21 reporter: qHTS Assay for Modulators of miRNAs and/orActivators of miR-21; HeLa miR-21 FLuc reporter, luciferase, 48 h; Potency, µM (top dose mostly 38.3 µM), usual class: activators; 340,000 tested, under 10 active; AID 2288, 2010;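 also: miR-21 action dims this reporter so a rising signal means less miR-21 action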
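HeLa miR-21-FLuc reporter line, endogenous miR-21; 2000 cells/well in DMEM/10% FBS; compound titration up to ~40uM final, 48 h, 37 degree Celsius; luciferase detection reagent, 15 min lysis, CCD luminescence.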
RXFP1 antag: qHTS Assay for Antagonists of the Relaxin Receptor RXFP1; Relaxin receptor 1 (Homo sapiens), Q9HBX9; HEK293-RXFP1, relaxin-stimulated cAMP HTRF, 30 min; active compounds read low; actives 0.59% (n = 350,000); AID 1259400, 2018; activity change, negative = inhibition, % at 57.5 µM;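 active = activity change of -60% or lower, but not beyond a set lower limit; inconclusive = change between -60% and -40%, or beyond the set limit; inactive = change above -40%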
KinaseGlo FLuc: Counterscreen for Luciferase (Kinase-Glo TM) Inhibition; Luciferin 4-monooxygenase (Photuris pensylvanica), Q27757; Kinase-Glo luciferase, ATP luminescence, 8 min; Potency, µM (series often up to 38.3 µM), most hits filed as inhibitors; actives 0.28% (n = 200,000); AID 1379, 2008; also: nearly all actives have a fitted effect of over 60% in size
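Luminescence was the read-out, taken after 8-minute incubation at ambient temperature. Luciferase turned over luciferin with 10 uM ATP in imidazole pH 7.2 buffer containing KCl, MgCl2, Tween 20 and BSA.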
GALK inh: qHTS Assay for Inhibitors of Human Galactokinase (GALK); Potency, µM (doses to about 57.5 µM), usual class: inhibitors; actives 0.007% (n = 270,000); P51570; AID 1868, 2009; Purified GALK, Kinase-Glo residual ATP luminescence
Target sequence (P51570 whole entry, looked up): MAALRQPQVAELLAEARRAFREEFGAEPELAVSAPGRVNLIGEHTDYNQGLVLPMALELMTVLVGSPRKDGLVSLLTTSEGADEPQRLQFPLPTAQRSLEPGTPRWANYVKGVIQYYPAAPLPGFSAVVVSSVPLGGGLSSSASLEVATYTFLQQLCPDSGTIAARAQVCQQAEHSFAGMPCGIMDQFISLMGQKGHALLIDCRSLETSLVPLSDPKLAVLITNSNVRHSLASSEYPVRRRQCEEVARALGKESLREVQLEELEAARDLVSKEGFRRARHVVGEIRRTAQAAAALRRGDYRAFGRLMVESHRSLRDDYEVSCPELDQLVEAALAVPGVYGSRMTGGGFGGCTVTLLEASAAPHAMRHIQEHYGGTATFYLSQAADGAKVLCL
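Kinase-Glo Plus luminescence measured ATP left after a 1 h room-temperature reaction. The reaction used 5 nM GALK, 100 uM galactose and 35 uM ATP at pH 8.0 (20 mM HEPES, 5 mM MgCl2, 60 mM NaCl, 1 mM DTT, 0.01% BSA).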
PKM2 activator: qHTS Assay for Activators of Human Muscle isoform 2 Pyruvate Kinase; purified PKM2, Kinase-Glo ATP luminescence, activation; response scale: 0% is enzyme alone, no compound; Potency, µM (series often up to 57.5 µM), actives largely listed as activators; actives 0.34% (n = 260,000); AID 1631, 2009; also: nearly all actives have a fitted effect of over 55% in size
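Purified hPK-M2 (>95% pure) converted ADP (0.1 mM final) to ATP with 0.5 mM PEP in 50 mM imidazole pH7.2, KCl, MgCl2, Tween 20, BSA; 1 h at room temperature. ATP detected by Kinase-Glo luminescence.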
RXFP1 ag: qHTS Assay for Agonists of the Relaxin Receptor RXFP1 | Relaxin receptor 1 (Homo sapiens), Q9HBX9 | HEK293T-RXFP1 cAMP TR-FRET, 30 min; response scale: percent of porcine relaxin response, buffer zero | Potency, µM (titrated, usually from 57.5 µM), most hits filed as activators | actives 0.3% (n = 370,000); also: nearly all actives have a fitted effect of over 60% in size
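Agonist response is measured as cAMP accumulation in an RXFP1-transfected HEK293T line under PDE4 inhibition. Values are scaled between buffer-only and 29 nM porcine relaxin, and EC50s come from standard Hill equation fits.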
Each line names hits and unclear results; the compound was inactive in the other large screens. Shown are actives, neighbours in structure and some others; about 0.92% of the full set was active somewhere. Unless noted, calls follow the shape of the dose curve; as a rule, active = well fitted curve in the direction sought with a large enough effect; inconclusive = small, poorly fitted or top-dose-only effect, or another doubt; inactive = no such curve, though single readings can be large; an effect the other way counts as inactive or inconclusive.

CCOC(=O)c1sc(NC(=O)c2ccccc2OC)nc1C	KinaseGlo FLuc 10µM (no result: RXFP1 antag)
O=C(CN1CCN(C(c2ccccc2)c2ccccc2)CC1)NCc1ccccc1	RXFP1 antag -74
NC(=O)CSc1nc2c(oc3ccccc32)c(=O)n1-c1ccccc1F	none (no result: RXFP1 antag, KinaseGlo FLuc, GALK inh, PKM2 activator)
O=C(CSc1ncnc2ccccc12)Nc1cc(S(=O)(=O)N2CCCCC2)ccc1Cl	RXFP1 ag 16µM
Cc1cc2nc(-c3cccnc3SCC(=O)NCc3ccco3)[nH]c2cc1C	KinaseGlo FLuc 11µM
Cc1ccc(O)c(-c2n[nH]c3c2C(c2ccc(F)cc2)N(Cc2ccco2)C3=O)c1 (stereo not drawn)	RXFP1 antag -64 (no result: KinaseGlo FLuc, GALK inh, PKM2 activator)
CC(C(=O)Nc1cccc(S(=O)(=O)N2CCOCC2)c1)N1CCN(C)CC1 (stereo not drawn)	none (no result: KinaseGlo FLuc, PKM2 activator)
Cc1ccc2c(c1)c1c(n2CC(O)CN2CCCCC2C)CCCC1 (stereo not drawn)	RXFP1 antag -92 (no result: KinaseGlo FLuc, GALK inh)
O=C(CN1CCN(Cc2ccccc2)CC1)NCc1ccc(Cl)cc1	none (no result: KinaseGlo FLuc)
Cc1ccc(CN2CCN(CC(=O)NCc3ccccc3)CC2)cc1	RXFP1 antag -99 (no result: KinaseGlo FLuc)
O=C(Nc1onc2c1CCCC2)c1ccccc1	none (no result: KinaseGlo FLuc, GALK inh, PKM2 activator)
COC(=O)c1sc(NC(=S)NC(=O)c2ccccc2F)nc1C	RXFP1 ag 35µM
CCOC(=O)c1sc(NC(=O)CCC(=O)O)nc1C	RXFP1 antag -85
COc1cc(C2c3c(-c4ccccc4O)n[nH]c3C(=O)N2CCO)ccc1OCc1ccccc1 (stereo not drawn)	none (no result: KinaseGlo FLuc, GALK inh, PKM2 activator)
O=C1c2[nH]nc(-c3ccccc3O)c2C(c2cccc(OCc3ccccc3)c2)N1CCCO (stereo not drawn)	RXFP1 antag -64 (no result: KinaseGlo FLuc, GALK inh, PKM2 activator)
C=CC1=C2C=C(C3CC3)N(C3CCCC3)C=C2C(=O)C(C)(OC(=O)c2ccco2)C1=O (stereo not drawn)	none (no result: miR-21 reporter, RXFP1 antag, GALK inh, RXFP1 ag)
O=C(CN1C(=O)NC2(CCCC2)C1=O)OCC(=O)c1cccc(Cl)c1	none (no result: miR-21 reporter, KinaseGlo FLuc, GALK inh, PKM2 activator)
CC(=O)Nc1cccc(Oc2ccc3c(c2)C(=O)NC3=O)c1	none (no result: KinaseGlo FLuc)
COc1ccc(C2c3c(-c4ccccc4O)n[nH]c3C(=O)N2Cc2ccco2)cc1 (stereo not drawn)	none (no result: KinaseGlo FLuc, GALK inh)
COC(=O)c1sc(NC(=S)NC(=O)c2cccc(C)c2)nc1C	none
COc1ccc(CCN2C(=O)c3[nH]nc(-c4ccccc4O)c3C2c2cccc(Cl)c2)cc1 (stereo not drawn)	none
Cc1ccc(Nc2nc(Cl)nc(NC(C)(C)C)n2)cc1	RXFP1 antag -71 (no result: KinaseGlo FLuc)
CC(C)(C)c1ccc(C(=O)Nc2onc3c2CCCC3)cc1	RXFP1 antag -60 (no result: KinaseGlo FLuc, GALK inh, PKM2 activator)
COCCN1C(=O)c2[nH]nc(-c3ccccc3O)c2C1c1ccc(Cl)c(Cl)c1 (stereo not drawn)	miR-21 reporter inconclusive, RXFP1 antag -70 (no result: KinaseGlo FLuc, GALK inh, PKM2 activator)
CN(C)CCC1(C2=CCCC2)CC/C(=C/c2ccc(Cl)cc2)C1=O (stereo not drawn)	RXFP1 antag -73 (no result: miR-21 reporter, KinaseGlo FLuc, GALK inh, PKM2 activator, RXFP1 ag)
NC1[C@H]2CN(c3nc4c(cc3F)c(=O)c(C(=O)O)cn4-c3ccc(F)cc3F)C[C@@H]12 (stereo partly drawn)	none (no result: miR-21 reporter, KinaseGlo FLuc, GALK inh, PKM2 activator, RXFP1 ag)
CCCOc1cccc(C2c3c(-c4ccccc4O)n[nH]c3C(=O)N2Cc2ccco2)c1 (stereo not drawn)	miR-21 reporter inconclusive, RXFP1 antag -80 (no result: KinaseGlo FLuc, GALK inh, PKM2 activator)
O=C(NCCCCc1ccccc1)c1nn(-c2ccccc2F)nc1CO	RXFP1 antag -66 (no result: KinaseGlo FLuc, GALK inh, PKM2 activator)
COc1ccc(CCN2C(=S)N(C)C(=O)C2CC(=O)Nc2ccc(OC)cc2)cc1 (stereo not drawn)	RXFP1 antag -63
CCCCCCCC/C=C/C(=O)O	none (no result: miR-21 reporter, KinaseGlo FLuc, GALK inh, PKM2 activator, RXFP1 ag)

Assay outcomes (PubChem BioAssay)
